The text below walks through data of PubChem BioAssay AID743398 (Broad Institute, 2014).

Molecules are shown by their SMILES. Screen size: about 300,000 compounds; about 3,600 (1.2%) were called active. Shown is part of a subset that was picked to be rich in actives. A number with no mark means an inactive call. Rule as the data show it: active = activation above about 30% (passing the limit was not always enough); inconclusive = no clear call, values can overlap the other calls.

The nature of this assay: Wnt/beta-catenin pathway activators, primary screen, cell-based, plate reader, single point (AID 743398).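 Also: 0% = neutral control wells and 100% = positive control wells.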 As to conditions: Wnt/beta-catenin reporter cell assay, activator, at 9.35 µM, active compounds read high.
Turning to `CCOc1ccc2[nH]c(=S)sc2c1`, the activation is 6.79%.
Regarding `CN(C)C(=O)c1cccc(-c2cnc3sc(NCc4ccc5c(c4)OCO5)nn23)c1`, the activation was -6.39%.
`Cc1c(C(=O)Nc2ccccn2)oc2ccc(Br)cc12`: the activation was 34.7% (active).
For `O=C(CCc1ccc(O)cc1)NN=Cc1cc(Br)ccc1O`, the activation was -2.84%.
In the case of `C=CC[C@]12C[C@@]3(O[C@H](c4ccc(C(F)(F)F)cc4)N=C3C[C@H](c3ccc(OC)cc3)[C@H]1C)N(C1CCN(Cc3ccccc3)CC1)C2=O`, the activation was -5.8%.
Turning to `COc1ccc2oc(-c3cccc(NC(=O)CSc4ccc(Cl)cc4)c3)nc2c1`, the activation is 22.7%.
The value for `CCc1nc2ccc(C(=O)NC3CCN(Cc4ccccc4)CC3)cn2c1N(CC)CCOC` was -0.563%; that for `CCC(=O)N1Cc2cc(C(=O)NCc3cccc(F)c3)nc(-c3cccc(C4=CCCC4)c3)c2[C@H]1CCO` was -0.49%.
Consider `Cc1ccc2nc(-c3ccco3)c(Cc3cccc(Cl)c3)n2c1`, for which the activation is -1.15%.
Consider `Cc1cc(C)n2c(NCc3ccccc3)c(CC(C)C)nc2n1`, for which the activation is -0.325%.
In the case of `COc1ccc(-c2cc3ncccc3cn2)cc1`, the activation is 50.1% (active).
The value for `O=C(/C=C/c1ccccc1)Nc1nnc(SCC(=O)c2ccc3ccccc3c2)s1` was -11.8%; that for `Cc1ccc(S(=O)(=O)N2CCN(C(=O)COC(=O)c3c(C)cc(C)cc3C)CC2)c(C)c1` was -2.2%.
The figure for `Cc1ccc(NC(=O)CN(C)CC(=O)Nc2cccc(F)c2)cc1[N+](=O)[O-]` is -4.16%.
The value for `CN(C)c1ccc(CNC23CN4CN(CN(C4)C2)C3)cc1` was 35.9% (active); that for `COc1cc(/C=N\Nc2nc(-c3cccs3)c(NC(C)=O)s2)ccc1O` was 7.87%; that for `COC(=O)[C@]12C[C@H](CC(=O)NCCc3ccccc3OC)C(=O)N(Cc3ccccc3)C1=C[C@H](C(C)C)O[C@@H]2C1CC1` was -2.31%.
For `COc1ccc(NC(=O)c2sc(=O)n(Cc3ccc(S(=O)(=O)N(C)C)cc3)c2C)cc1`, the activation is -1.18%.
The value for `Cc1ccc2nc(N3CCN(C(=O)c4ccco4)CC3)sc2c1` was 40% (active); that for `CN(Cc1ccc(C(F)(F)F)cc1)C(=O)[C@H]1O[C@@H](n2cnc3c(N)ncnc32)[C@H](O)[C@@H]1O` was -3.24%.
The figure for `Cc1ccc(S(=O)(=O)N(CCc2ccccc2)c2ccc3c(c2)C2CC3CCN2C(=O)OCc2ccccc2)cc1` (stereo not drawn) is -4.45%; for `O=C(N/N=C/c1ccc(O)cc1)/C(=C/c1ccc([N+](=O)[O-])cc1)NC(=O)c1ccccc1` it is 0.356%; for `Cc1cccc(N2O[C@H]3C=CC2CCCC3)n1` it is -7.04%.
The value for `O=S(=O)(Nc1ccc2nc(-c3ccco3)[nH]c2c1)c1ccccc1` was 37.5% (active).
Consider `O=C(N[C@H](Cc1ccccc1)C(=O)N1CCCN(Cc2cccs2)CC1)[C@H]1O[C@@H](n2ccc(=O)[nH]c2=O)[C@H](O)[C@@H]1O`, for which the activation is 2.26%.
With `COc1ccc(CCC(=O)c2ccc(OC)cc2)cc1`, the activation is 5.92%.
For `O=C1CC(c2ccccc2)=NN1c1ccc([N+](=O)[O-])cc1`, the activation is 5.66%.
Consider `O=C(NC1CCCCC1)c1cc(C2CC2)on1`, for which the activation was 24.8%.
For `Cc1cccc(OCCC(=O)Nc2ccccc2C(N)=O)c1`, the activation was 1.98%.
In the case of `COCC1CCCCN1C(=O)c1cc(COc2ccc(C)c(C)c2)on1` (stereo not drawn), the activation was 28.7%.
For `COc1cc(C(O)c2nc3ccccc3n2C)cc(OC)c1OC` (stereo not drawn), the activation was -0.72%.
Regarding `COC(=O)[C@]12CCCCC=C1N(Cc1ccccc1)C(=O)[C@H](CC(=O)NCc1ccc(C)o1)C2`, the activation is -1.58%.
For the molecule `c1ccc(C(=NNc2nc3ccccc3s2)c2ccccn2)cc1`, the activation was 5.23%.
In the case of `Cc1nn(CC(=O)Nc2ccc(F)cc2)c(=O)c2ccccc12`, the activation was -0.309%.
Consider `Clc1cccc(Cl)c1Cn1nnc(-c2cccs2)n1`, for which the activation was 32.4% (active).
For the molecule `CCNC(=O)C1(C)CCCN(Cc2noc(-c3ccccc3OC)n2)C1` (stereo not drawn), the activation is -3.24%.
For the molecule `Cn1c(=NC(=O)c2cnccn2)sc2ccccc21`, the activation was 40.5% (active).
In the case of `Cc1ccc(-c2ccc(CN3C(C(C)C)C(=O)N(Cc4cn(CCC5OCCO5)nn4)CCS3(=O)=O)cc2)cc1` (stereo not drawn), the activation is -0.655%.
Consider `O=C(NCc1ccccc1)[C@H]1CCCN1C(=O)[C@@H]1CCCN1C(=O)c1ccc(Cl)cc1Cl`, for which the activation was -5.01%.
The figure for `Cc1cc(C(=O)COc2ccc(Br)cc2F)c(C)n1C1CC1` is 35.3% (active).
In the case of `Cc1ccc(NC(=O)N2c3ccccc3SC2c2ccco2)c(C)c1` (stereo not drawn), the activation was 4.58%.
Regarding `COC(=O)[C@@]12C[C@@H](CC(=O)NCCCCc3ccccc3)C(=O)N(Cc3ccccc3)C1=CCC(C)(C)C2`, the activation is -3.6%.
For the molecule `OC(c1ccccc1)(c1ccccc1)C1CCN(CCCOc2ccccc2)CC1`, the activation was -5.07%.
For `Cc1cc(NC(=O)CSc2nc3c(cc2C#N)CCCCC3)no1`, the activation is 35.1% (active).
As for `COC(=O)c1ccc(SCc2ccccc2)nc1`, the activation was 51.6% (active).
Take `CCc1ccccc1NC(=O)CN1CCN(C(=O)c2cc(C3CC3)nn2-c2ccccc2)CC1`: the activation was -4.73%.
The value for `N#CCCN(C(=O)Nc1ccc(Cl)c(Cl)c1)C1CCCCC1` was 2.31%; that for `O=C(Nc1ccc2ccccc2c1[N+](=O)[O-])c1ccccc1` was 55.8% (active).
As for `C=CCN=C1NC(c2cccc(C(F)(F)F)c2)C(C(=O)OC)=C(C)N1C` (stereo not drawn), the activation is 1.05%.
In the case of `COCOc1cccc(CN2CCC(C)(Oc3ccc(SC)cc3)C2)c1` (stereo not drawn), the activation was 0.071%.
Turning to `O=Cc1ccc(Oc2cccc(C(F)(F)F)c2)nc1`, the activation was 0.99%.
Regarding `COc1ccccc1N1CCN(/N=C\C(Br)=C\c2ccccc2)CC1`, the activation was 7.85%.
The value for `OC[C@@H]1CN(Cc2ccc(F)cc2)C[C@H](n2cnc3c(NC4CCCC4)ncnc32)O1` was -2.91%; that for `COc1ccccc1-c1cc(C(=O)N2CCCCC2)no1` was 0.293%; that for `CC(=O)Nc1cccc(-c2cc(NC=O)c3ncc(-c4ccc(F)c(Cl)c4)n3c2)c1` was -1.52%.
With `CC(C)(C)C(c1nc2ccccc2[nH]1)n1c(Cc2csc3ccccc23)nc2ccccc21` (stereo not drawn), the activation was 15.7%.
Take `COc1ccc(OC)c(C(O)c2ncc(-c3cccc(C(F)(F)F)c3)[nH]2)c1` (stereo not drawn): the activation is -1.7%.
As for `Cc1ccc(NC(=O)c2csc3c2CCCC3)cc1`, the activation is 33.5% (active).
Regarding `COC(=O)[C@@]12C[C@@H](CC(=O)N3CCC(c4ccccc4)CC3)C(=O)N(Cc3ccccc3)C1=CCC(C)(C)C2`, the activation was -3.58%.
Take `O=C1c2ccccc2NC(c2ccccc2O)N1NS(=O)(=O)c1ccccc1` (stereo not drawn): the activation is -0.668%.
Take `C=CCc1c(C)nc2cc(-c3ccccc3)[nH]n2c1=O`: the activation was 45.5% (active).
For `COC(=O)[C@]12C[C@H](CC(=O)NCc3cccc(C(F)(F)F)c3)C(=O)N(Cc3ccc4c(c3)OCO4)C1=C[C@H](COCc1ccccc1)O[C@@H]2C`, the activation is -11.9%.
Regarding `CCN1CCN(C(c2cccnc2)c2cc(Cl)c3cccnc3c2O)CC1` (stereo not drawn), the activation is 61.4% (active).
As to `O=C(NCCCNC(=O)c1ccccc1Cl)c1cnccn1`, the activation is -1.92%.
The figure for `O=[N+]([O-])c1cc(C(F)(F)F)ccc1NN=C1CCCC1` is 6.33%; for `CSCCNC(=O)c1ccc2nc(Cc3ccccc3F)oc2c1` it is 42.9% (active).
`COC(=O)[C@H]1C[C@H](OC(=O)NCc2ccccc2)[C@@]2(O)CN(S(=O)(=O)c3ccc(C)cc3)CC2[C@H]1C(=O)OC` (stereo partly drawn): the activation was 0.0463%.
For the molecule `Cn1c(=O)c2cc(NC(=O)NCCc3cccs3)ccc2n1Cc1cccc(C(F)(F)F)c1`, the activation was -1.78%.
Regarding `CCOc1ccc(/C(O)=C2\C(=O)C(=O)N(c3ccc(OC)cc3)C2c2ccccc2[N+](=O)[O-])cc1` (stereo not drawn), the activation was 53.5% (active).
For `COCCNC(=O)c1ccc2nc(Cc3ccc(OC)c(OC)c3)oc2c1`, the activation was 1.55%.
The figure for `CC(=O)Nc1cccc(-c2csc(Nc3cccc(C)n3)n2)c1` is 26.8%; for `O=C(Cc1nc2ccccc2[nH]c1=O)c1ccc(Cl)cc1` it is 52.5% (active); for `Cc1ccc2nc(N3C(=O)C(O)=C(C(=O)c4ccco4)C3c3cccc(O)c3)sc2c1` (stereo not drawn) it is 8.29%.
With `Cc1ccc(-c2cnc(C(O)c3cc(Cl)cc(Cl)c3)[nH]2)cc1` (stereo not drawn), the activation is -5.54%.
Consider `CCN(CC)CCCNC(=O)COc1ccc2oc3c(c2c1)CCCC3`, for which the activation was -0.131%.
`CCc1nc2ccc(C(=O)Nc3ccc(OC)c(OC)c3)cn2c1N(C)C(=O)c1cccc(OC)c1`: the activation is -0.76%.
Regarding `Cn1c(CNC(=O)c2ccccc2F)nnc1SCc1ccc(F)cc1`, the activation is -0.026%.
Consider `COc1cccc(CNC(=O)[C@H]2CCCN2C(=O)[C@H]2CCCN2C(=O)c2cc(F)cc(F)c2)c1`, for which the activation was -1.85%.
Take `COc1ccc(-c2cc3c(c4c2ccn4C)C2CCC3C2)cn1` (stereo not drawn): the activation was -0.553%.
As for `CCOC(=O)c1ccc(-c2ccc3ncnc(N(C)Cc4sccc4C)c3c2)o1`, the activation is 7.57%.
Consider `CCNC(=O)C1(C)CCCN1C(=O)c1ccc(N(C)C)cc1` (stereo not drawn), for which the activation is -4.12%.
The value for `COC(=O)[C@]12C[C@H](CC(=O)NCc3ccccc3)C(=O)N(CCC3=CCCCC3)C1=C[C@H](C(C)(C)C)O[C@@H]2C` was -7.29%; that for `Cc1cnc(NC(=O)c2ccc(Cl)nc2)s1` was 29%.
Take `CCOC(=O)C1=C(C)NC(SC)=NC1c1ccccc1` (stereo not drawn): the activation was -2.32%.
Consider `O=C(NCCOc1ccccc1)N1[C@H]2CC[C@@H]1C=C(c1ccc(F)cc1OCc1ccccc1)C2`, for which the activation was -5.01%.
For `Brc1ccc(-c2noc(-c3ccccc3)n2)o1`, the activation is 43.9% (active).
The figure for `CS(=O)(=O)N1CCC(C(=O)N2CCN(c3ccccc3)CC2)CC1` is -0.44%; for `O=C(NCc1ccccc1)[C@H]1CCCN1C(=O)[C@H]1CCCN1C(=O)c1cc(F)cc(F)c1` it is 0.924%.
